Dicer processing – blocks human Dicer maturation of pre-miR-21; 47,000 tested, 6% active; Q9UPY3; cat-ELCCA pre-miR-21 Dicer processing, chemiluminescence; hits give high values; z-score at 25 µM; in the data active means z-score above about 3, passing the limit was not always enough;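 further: plate controls were vehicle for no effect and no enzyme for full effect; higher signal means more uncleaved substrate so more Dicer inhibition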
* = called active by the depositor. Many of the other results were omitted from the sample, so hits are more common in it than they were.

For COC(=O)C1C2C=CC3(CN(Cc4ccccc4)C(=O)C13)O2 (centres undefined) the results were Dicer processing 1.66.
Screening O=C(O)C1C2CCC(Br)(CC2)C1C(=O)O (centres undefined) returned Dicer processing -1.74.
Screening Brc1ccc(OCc2nn3c(Cc4ccccc4)nnc3s2)cc1 returned Dicer processing 1.21.
Screening CCCc1cc(N2CCN(CCO)CC2)n2c(nc3ccccc32)c1C#N returned Dicer processing 1.37.
`Cc1ccc(/C=C/c2nn3c(-c4ccco4)nnc3s2)cc1` gave Dicer processing 3.18*.
Screening Cn1c(-c2ccccc2O)[n+](C)c2ccccc21 returned Dicer processing -1.51.
`Fc1ccccc1CN1CCN(C2CCCCC2)CC1` gave Dicer processing 4.12*.
`Cc1ccc(C)n1-c1cc(C(=O)O)cc(C(=O)O)c1` gave Dicer processing 10.8*.
For Cn1c2ccccc2n2c(SCCOc3ccc(Cl)cc3)nnc12 the results were Dicer processing -0.45.
Screening CCSCCOC(=O)C1=C(C)NC2=C(C(=O)CC(c3ccc(OC)cc3)C2)C1c1cccc(O)c1 (centres undefined) returned Dicer processing 1.12.
Screening CC(C)(C)C(=O)/C(C#N)=C/c1c(Cl)cccc1Cl returned Dicer processing -0.78.
For CCCCCCCCNC(C)C(O)c1ccc(SC(C)C)cc1 (centres undefined) the results were Dicer processing 33.3.
Screening CC1CC(N(CCC#N)S(=O)(=O)c2ccc(Br)cc2)CC(C)(C)C1 (centres undefined) returned Dicer processing -0.9.
Screening O=C(Nc1ccc(Cl)cc1)C1CC(=O)N(CCc2ccc(Cl)cc2)C1 (centres undefined) returned Dicer processing 0.41.
Screening O=c1c(N=Nc2n[nH]c3nnc(-c4ccccc4)c(-c4ccccc4)c23)c(O)nc2ccccn12 returned Dicer processing 0.39.
`CC(C)Cc1nc2sc3c(NCC4CCCO4)ncnc3c2c2c1COC(C)(C)C2` (centres undefined) gave Dicer processing 0.39.
CCOC(=O)Cc1nnc2c(Nc3ccccc3Cl)nc3nonc3n12 was read as Dicer processing 1.
O=S(=O)(NC1CCN(Cc2ccccc2)CC1)c1cc(Cl)c(Cl)cc1Cl was read as Dicer processing -1.34.
Screening COC(=O)CCC(=O)Nc1ccc(C)cc1 returned Dicer processing -0.19.
For CCOC(=O)C1C(c2c(F)cccc2Cl)C(C(=O)OCC)C(O)(C(F)(F)F)NC1(O)C(F)(F)F (centres undefined) the results were Dicer processing 2.72.
`Cc1[nH]nc2c1C1=C(C(=O)CC(C)(C)C1)C(c1ccc(N(C)C)cc1)N2` (centres undefined) gave Dicer processing 2.25.
`COc1cccc(OC)c1NC(=O)NC(=O)c1c(OC)ccc(Br)c1OC` gave Dicer processing -0.21.
COCCCNC(=O)c1sc2cc(Cl)ccc2c1Cl was read as Dicer processing 0.13.
O=C1C(Oc2ccc(Cl)cc2)C(c2ccc3c(c2)OCO3)N1CC1CCCO1 (centres undefined) was read as Dicer processing 0.87.
`N#CCCCN(Cc1ccccc1)Cc1ccccc1` gave Dicer processing -0.07.
`O=C(CSc1nc2ccccc2nc1N1CCOCC1)N1CCN(c2ccc(F)cc2)CC1` gave Dicer processing 3.87*.
`COc1cc(/C=N/NC(=S)Nc2ccccc2OC)ccc1O` gave Dicer processing 5.12*.
O=C(N1CCN(CCO)CC1)N1c2ccccc2C=Cc2ccccc21 was read as Dicer processing -0.57.
For CCSc1nc2c(c(=O)n1C)C1(CCCC1)Cc1ccccc1-2 the results were Dicer processing 6.18*.
Screening CCOC(=O)NC(Nc1ccc(C)cc1)(C(=O)OCC)C(F)(F)F (centres undefined) returned Dicer processing -0.51.
Screening Cn1ccnc1SCC(=O)Nc1ccccc1 returned Dicer processing 0.15.
Screening CC1CC(NC(=S)NCc2csc3ccccc23)CC(C)(C)C1 (centres undefined) returned Dicer processing -1.04.
For CCCC(NS(=O)(=O)c1cccc2nsnc12)C(=O)O (centres undefined) the results were Dicer processing -0.77.
Screening COc1ccc(/C(O)=C2/C(=O)C(=O)N(CCCN(C)C)C23C(=O)N(C)c2ccccc23)cc1 (centres undefined) returned Dicer processing 3.72*.
Screening COC(=O)C1=C(C)NC2=C(C(=O)CC(c3ccccc3)C2)C1c1ccccc1OC(C)C (centres undefined) returned Dicer processing 0.57.
`Clc1ccc2oc(-c3csc(-c4ccccc4)n3)cc2c1` gave Dicer processing -0.1.
CC1=C(C(=O)OCCOC(C)C)C(c2ccc(F)cc2)C2=C(CC(c3cccs3)CC2=O)N1 (centres undefined) was read as Dicer processing 2.44.
`CC1CCc2c(ccc3c4c(ccc23)C(=O)C(C)CC4)C1=O` (centres undefined) gave Dicer processing -0.67.
`Cc1ccc(CNCc2ccc3c(c2)OCO3)cc1` gave Dicer processing 0.29.
`S=c1[nH]nc(C2c3ccccc3Oc3ccccc32)o1` gave Dicer processing 0.79.
`COc1ccc(C2=NN(C(=O)CCCC(=O)O)C(c3ccc(Cl)cc3)C2)cc1OC` (centres undefined) gave Dicer processing -1.
For Fc1ccc(-c2nc3c4c5c(sc4ncn3n2)CCCC5)cc1 the results were Dicer processing 3.95*.
`COCCCN1C(=O)C(=O)/C(=C(/O)c2ccc(C)cc2)C1c1ccc(N(C)C)cc1` (centres undefined) gave Dicer processing 3.18*.
For O=C1OC(Nc2ccc([N+](=O)[O-])cn2)c2ccccc21 (centres undefined) the results were Dicer processing -0.83.
`O=C(Nc1nccs1)C1COc2ccccc2O1` (centres undefined) gave Dicer processing 0.33.
CSc1nnc2c(n1)OC(c1ccc(Br)cc1)Nc1ccccc1-2 (centres undefined) was read as Dicer processing 5.43*.
COC(=O)c1sc(N2CCCCC2)c(C#N)c1N was read as Dicer processing 28.8*.
Screening CSC1=NC=C(C#N)C2=NC(C)(c3cc(Cl)cc(Cl)c3)NN12 (centres undefined) returned Dicer processing -1.56.
Screening CC1=C(C#N)C(c2ccc(F)cc2)C2=C(CC(c3ccccc3)CC2=O)N1 (centres undefined) returned Dicer processing 1.12.
Screening CC(C(c1cccs1)c1c(N)n(C)c(=O)n(C)c1=O)[N+](=O)[O-] (centres undefined) returned Dicer processing -2.37.
For COc1cc(OC)c2nc(C)c3c(c2c1)N(c1cccc(C(F)(F)F)c1)CC3 the results were Dicer processing -1.03.
CCCCC(=O)N(c1ccc2oc(=O)sc2c1)S(=O)(=O)c1cccs1 was read as Dicer processing -3.94.
`CCn1cc(C(=O)O)c(=O)c2cnc(N3CCCC3)nc21` gave Dicer processing 4.46*.
Screening O=C(O)CNC(=O)c1ccc(Br)cc1 returned Dicer processing 0.52.
`CCOC(=O)c1cc2nc3sccn3c2s1` gave Dicer processing -0.99.
Screening COC(=O)C1=C(C)Nc2nc3ccccc3n2C1c1sccc1C (centres undefined) returned Dicer processing -0.1.
`Cc1ccc(S(=O)(=O)NC(=O)Nc2cc(C)on2)cc1` gave Dicer processing -0.09.
Screening O=C(c1cccs1)c1cn(CC(=O)N2CCOCC2)c2ccccc12 returned Dicer processing 0.7.
CC1CCc2sc3ncnc(N4CCN(CCO)CC4)c3c2C1 (centres undefined) was read as Dicer processing 8.66.
Screening S=C(NN=C1CCCC1)NC1CC2CCC1C2 (centres undefined) returned Dicer processing -0.5.
Screening COc1cccc2c1OC(c1cccnc1)N1N=C(c3cc(C)ccc3O)CC21 (centres undefined) returned Dicer processing 2.28.
O=C(NNS(=O)(=O)c1ccc(Cl)c(Cl)c1)c1sccc1-n1cccc1 was read as Dicer processing -0.82.
Screening Clc1cccc(Sc2ccc(-c3ccccn3)s2)c1 returned Dicer processing -0.72.

Screens: PubChem BioAssay, Center for Chemical Genomics, University of Michigan
